Assay outcomes (PubChem)
The list is not random: actives were taken first. Their share in the collection is about 21%.
DT40 TDP1 no CPT = qHTS for Inhibitors of human tyrosyl-DNA phosphodiesterase 1 (TDP1): qHTS in cells in absence of CPT. DT40 Tdp1-/- hTDP1 cells, no CPT, ATP luminescence, 48 h. Potency, µM (series often up to 46.2 µM), without a hit: top-dose activity change, negative = growth inhibition, hits mostly inhibitors. 15% of 420,000 active. AID 686978, 2013; also: potency is read from the fitted curve at half-maximal effect; nearly all actives have a fitted effect of over 55% in size
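No-CPT arm: Tdp1-/-;hTDP1 DT40 cells (400/well) plus compounds, incubated ≥48 hr at 37 °C. Readout CellTiter-Glo luminescence.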
IL-1B inflam inh = qHTS for Inhibitors of Inflammasome Signaling: IL-1-beta AlphaLISA Primary Screen; AID 743279, 2014; activity change, % at 57.5 µM; THP-1 LPS/ATP IL-1B secretion, AlphaLISA, 16 h; hits give low values; 4.7% of 360,000 active; in the data active = activity change below about -50%; inconclusive = mostly about -30% to -49%
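Secreted IL-1B measured by AlphaLISA bead assay after 16 h compound exposure of THP-1 cells; compounds (final up to 57.5 uM) added 1 h before LPS (250 ng/mL) and ATP (1.25 mM) stimulation; lower signal means less secretion.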
RORgamma inh = qHTS for inhibitors of ROR gamma transcriptional activity | Potency, µM (top dose mostly 53.6 µM), without a hit: top-dose activity change, negative = inhibition, actives largely listed as inhibitors | Nuclear receptor ROR-gamma (Mus musculus), P51450 | 5.4% of 310,000 active | AID 2551, 2010 | Drosophila S2 Gal4-RORgamma UAS-luciferase reporter, 20 h; also: potency is read from the fitted curve at half-maximal effect; nearly all actives have a fitted effect of over 60% in size
Target sequence (P51450 whole entry, looked up, the tested form may be a part): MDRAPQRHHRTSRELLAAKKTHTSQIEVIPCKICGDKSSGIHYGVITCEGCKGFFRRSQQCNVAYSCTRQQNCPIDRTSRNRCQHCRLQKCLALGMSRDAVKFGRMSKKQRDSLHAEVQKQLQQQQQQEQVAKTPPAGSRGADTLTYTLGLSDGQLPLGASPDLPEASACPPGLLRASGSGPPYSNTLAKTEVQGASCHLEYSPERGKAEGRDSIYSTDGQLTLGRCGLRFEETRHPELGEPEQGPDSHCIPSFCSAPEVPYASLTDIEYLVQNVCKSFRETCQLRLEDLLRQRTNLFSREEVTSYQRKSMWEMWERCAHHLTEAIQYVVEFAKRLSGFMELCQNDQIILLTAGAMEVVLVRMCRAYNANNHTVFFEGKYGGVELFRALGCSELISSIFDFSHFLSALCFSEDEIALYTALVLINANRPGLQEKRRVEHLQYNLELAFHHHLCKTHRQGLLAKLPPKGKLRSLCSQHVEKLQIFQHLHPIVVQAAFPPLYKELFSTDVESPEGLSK
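In this cell-based reporter format, copper sulfate (700 uM final) drives Gal4–ROR gamma fusion expression from a metallothionein promoter in Drosophila Schneider cells; compounds preincubated 1 hr, reporter read after 20 hr at ambient temperature.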
Gal4-VP16 FLuc = VP16 counterscreen qHTS for inhibitors of ROR gamma transcriptional activity; 3.5% of 310,000 active; Drosophila S2 Gal4-VP16 UAS-luciferase, luminescence, 20 h; Potency, µM (series often up to 53.6 µM), for inactives: top-dose activity, negative = inhibition, most hits filed as inhibitors; AID 2546, 2010;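 also: Gal4-VP16 expression switched on by copper sulfate through the metallothionein promoter; potency is read from the fitted curve at half-maximal effect; nearly all actives have a fitted effect of over 50% in size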
TDP1 cell CPT = qHTS for Inhibitors of human tyrosyl-DNA phosphodiesterase 1 (TDP1): qHTS in cells in presence of CPT; Potency, µM (titrated, usually from 46.2 µM), for the others: top-dose activity change, negative = growth inhibition, most hits filed as inhibitors; 12% of 420,000 active; AID 686979, 2013; chicken DT40 Tdp1-/-;hTDP1 cells + 20 nM CPT, ATP luminescence, 48 h; also: potency is read from the fitted curve at half-maximal effect; nearly all actives have a fitted effect of over 55% in size
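Chicken DT40 Tdp1-/- cells stably complemented with human TDP1 were seeded at 400 cells/well in medium containing 20 nM camptothecin, exposed to pin-transferred compounds, and grown at 37 °C for at least 48 hr. Viability was read as ATP luminescence.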
ELG1 DNA repair = qHTS screen for small molecules that inhibit ELG1-dependent DNA repair in human embryonic kidney (HEK293T) cells expressing luciferase-tagged ELG1. HEK293T ELG1-luciferase reporter, luminescence, 16 h; DNA damage induced by 5-fluorouridine. Potency, µM (doses to about 46.1 µM), for inactives: at the highest dose activity change, negative = inhibition, actives largely listed as inhibitors. 2.3% of 330,000 active. AID 504467, 2011; also: potency is read from the fitted curve at half-maximal effect; nearly all actives have a fitted effect of over 55% in size
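Luminescence from the luciferase reporter, measured 30 min after ONE-Glo reagent at room temperature, was the read-out. Beforehand, 2,000 cells per well were exposed for 16 hr at 37 °C to 5-fluorouridine together with compound or vehicle.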
Numbers without * were called inactive; ? = inconclusive; . = no result given; ! = a repeat was not active; [ ] = another dose, or the depositor's remark. Unless noted, calls follow the shape of the dose curve; as a rule, active = well fitted curve in the direction sought with a large enough effect; inconclusive = small, poorly fitted or top-dose-only effect, or another doubt; inactive = no such curve, though single readings can be large; an effect the other way counts as inactive or inconclusive. % is scaled to controls: 0 for no effect and ±100 for the full control effect.

SMILES	DT40 TDP1 no CPT	IL-1B inflam inh	RORgamma inh	Gal4-VP16 FLuc	TDP1 cell CPT	ELG1 DNA repair
Cc1cc(C(=O)COC(=O)c2ccc(O)cc2)c(C)n1CCc1ccc(F)cc1	-26%	13	41%	5%	0%	-1%
COC(=O)c1sccc1S(=O)(=O)N(CC(=O)NCc1ccccc1)c1ccccc1	?	.	.	.	-13%	.
Cc1cnc(-n2ncc(C(=O)NCCc3ccccn3)c2C)nc1-c1ccc(F)cc1	?	.	.	.	3%[9.04 µM]	.
Cc1cc(C=C2C(=O)c3ccccc3C2=O)c(C)n1C	?	-8	?	14%	-18%	?
CCOc1ccc(NC(=O)CSc2nc3nc4c(cc3c(=O)n2CC)COC(C)(C)C4)cc1	?	?	3%	-6%	?	?
COc1ccc(Cl)cc1NC(=O)Cn1nc(Cc2ccncc2)c2ccccc2c1=O	23µM*	.	.	.	?	.
C/C(CC(=O)NCc1ccco1)=N\NC(=O)COc1ccc(Cl)cc1Cl	21µM*	41	?	-9%	18µM*	7%
CCOCCCn1c(SCC(=O)Nc2oc(C)c3c(C)n[nH]c(=O)c23)nc2ccccc2c1=O	?	-25	.	.	23µM*	.
COc1ccccc1CNC(=O)CSc1ccc(-c2sc(-c3ccccc3)nc2C)nn1	18µM*	.	.	.	?	.
C=CCNc1nc(N(c2ccccc2)c2ccccc2)nc(-n2ccnc2)n1	?	53	11µM*	-13%	?	-3%
Cc1ccc(C)c(-c2ccc(=O)n(Cc3ccc(F)cc3Cl)n2)c1	?	-75*	31%	-5%	18µM*!	-2%
O=C(CSc1nc2ccccc2[nH]1)Nc1ccc(F)c(F)c1	-19%	-2	6%	?	-24%	.
Cc1cccc2nc(CSC(=N)N)c(Br)n12	?	-68*	-7%	0%	?	?
CCCCN(CCCC)CCNC(=O)c1cn(CC)c2ccc(S(=O)(=O)N(C)C3CCCCC3)cc2c1=O	6.5µM*	-17	-9%	-5%	4.6µM*	-11%
CC(=O)Nc1ccc2sn(-c3ccccc3)c(=O)c2c1	2.1µM*	-102*	.	.	2.1µM*	.
COC(=O)c1ccc(C(=O)OC)c(-n2c(=O)c3ccccc3c3ccccc3c2=O)c1	?	-3	10µM*	?	?	?
COc1ccc(NC(=O)C(CC(=O)O)C(C)c2ccccc2)cc1 (configuration not stated)	?	45	19%	-3%	16µM*	0%
CN(c1ccccc1)S(=O)(=O)c1cccc(NC(=O)CSc2nncs2)c1	8.2µM*	1	37%	22µM*	7.3µM*	?
COc1ccccc1NS(=O)(=O)c1ccc2nc(CCl)[nH]c2c1	?	5	11%	?	?	?
CSc1ccc(CN2CCC(C)(Oc3ccc(CC#N)cc3)C2)cc1 (configuration not stated)	?	-22	.	.	?	.
Brc1ccc(-c2cn3cc(Cc4ccccc4)sc3n2)cc1	-16%	.	.	.	-16%	.
CCOC(=O)c1cc(S(=O)(=O)Nc2ccc(Br)c(C)c2)[nH]n1	?	.	.	.	-28%	.
Cn1c(-c2cc(Br)ccc2O)n[nH]c1=S	-5%	?	?	?	-8%	5%
CCOc1ccc(NC(=O)CN(c2ccc([N+](=O)[O-])cc2)S(=O)(=O)c2ccccc2)cc1	?	-9	-2%[10 µM]	0%	?	10µM*
COc1ccc(C(=O)/C=C/c2ccc(OC)c(COc3ccc(F)cc3)c2)cc1	?	-93*	?	-12%	?	2%
SMILES	DT40 TDP1 no CPT	IL-1B inflam inh	RORgamma inh	Gal4-VP16 FLuc	TDP1 cell CPT	ELG1 DNA repair
CCOC(=O)N1CCC(N2C(=O)c3ccccc3C2Nc2ccccc2C)CC1 (configuration not stated)	?	1	-8%	-3%	?	4%
c1ccc2c(C3=NNC(=NC4CC4)SC3)c[nH]c2c1	?	-96*	10µM*	10µM*	?	?
CC(=O)NCCNC(=O)C1Cc2c(-c3cccc(NC(C)=O)c3)ccnc2O1 (configuration not stated)	1%	16	.	.	0%	.
Cc1[nH]c(=O)[nH]c(=O)c1NC(=O)c1ccc(OC(C)C)cc1	-1%	0	7%	-16%	-11%	-5%
Cc1ccc(-n2cc(C(=O)c3ccc(N4CCN(C)CC4)cc3)nn2)cc1Cl	20%	5	-2%	4%	0%	-8%
O=C(Cn1c(=O)oc2cc(S(=O)(=O)N3CCCC3)ccc21)N1CCN(c2ccccc2)CC1	?	-8	-4%	-6%	?	0%
Cc1ccccc1OCC(=O)OCC(=O)NCCc1ccccc1	-7%	-4	.	.	-9%	?
COc1ccc(OC)c(NC(=O)C2CCCN(S(=O)(=O)c3ccc4[nH]c(=O)ccc4c3)C2)c1 (configuration not stated)	23µM*	.	.	.	?	.
OCCNC(=S)Nc1ccc(Oc2ccccc2)cc1	1%	11	-26%	21%	-11%	-22%
Cc1cc(C(=O)CN2C(=O)C(=O)N(Cc3ccco3)C2=O)c(C)n1CCc1ccc(F)cc1	?	37	.	.	21µM*	?
COc1ccc(Cl)cc1NC(=O)CCCN1C(=O)C(c2ccccc2)Oc2cccnc21 (configuration not stated)	23µM*	.	.	.	18µM*	.
CC(c1ccccc1)N1CNc2c(c(=O)n(C)c(=O)n2C)C1 (configuration not stated)	-19%	7	-11%	0%	-15%	4%
NC(=O)CC(NC(=O)c1ccc(Br)cc1)c1ccc(N2CCCCCCC2)c([N+](=O)[O-])c1 (configuration not stated)	10µM*	-29	-21%	?	21µM*	-16%
O=C(NC1CC(=O)N(c2ccc(F)cc2)C1)C(=O)c1c[nH]c2ccccc12 (configuration not stated)	-26%	17	.	.	-9%	2%
